Compound activity: PubChem, National Center for Advancing Translational Sciences (NCATS)
Cruzain inh noDet = blocks cruzain activity in detergent-free assay. AID 1476. Potency, µM, for inactives: max response, negative = inhibition, actives largely listed as inhibitors. hit rate 2.3% among 200,000. purified cruzain, Z-FR-AMC fluorescence, no detergent;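 note: plate controls were enzyme without inhibitor for no effect and buffer without enzyme for full effect; nearly all actives have a fitted effect of over 40% in size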
Target sequence (P25779 123-467 limits assumed): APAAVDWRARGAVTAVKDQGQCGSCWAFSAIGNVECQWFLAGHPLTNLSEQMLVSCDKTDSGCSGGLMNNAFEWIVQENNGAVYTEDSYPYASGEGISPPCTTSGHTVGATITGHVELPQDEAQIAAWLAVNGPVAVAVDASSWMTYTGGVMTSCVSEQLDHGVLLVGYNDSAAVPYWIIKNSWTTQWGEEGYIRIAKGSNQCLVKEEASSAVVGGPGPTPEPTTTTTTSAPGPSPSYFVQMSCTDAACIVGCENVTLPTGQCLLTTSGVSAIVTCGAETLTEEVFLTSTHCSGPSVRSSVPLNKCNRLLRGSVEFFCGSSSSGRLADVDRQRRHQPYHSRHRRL
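Detergent-free condition (0.00005% Triton X-100) in acetate buffer pH 5.5 with DTT. 1.5 nM enzyme and compound were pre-mixed 15 min, then 2 uM Z-FR-AMC substrate added; reaction progress from fluorescence change between first and third reads (60 s).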
Cruzain inh Det = blocks cruzain activity in presence of Triton detergent; purified cruzain, Z-FR-AMC fluorescence, 0.01% Triton; Potency, µM, without a hit: max response, negative = inhibition, hits mostly inhibitors; AID 1478; P25779; hit rate 0.43% among 200,000;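 note: plate controls were neutral wells for no effect and buffer without enzyme for full effect; nearly all actives have a fitted effect of over 40% in size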
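Purified cruzain (1.5 nM final) was preincubated with compounds for 15 min at room temperature in 100 mM sodium acetate pH 5.5, 5 mM DTT, 0.01% Triton X-100. Reaction started with 2 uM Z-FR-AMC; AMC fluorescence change over 60 s gave activity.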
NS1 inh = influenza NS1 inhibition; Potency, µM (top dose mostly 46.1 µM), without a hit: at the top dose activity, positive = more growth; hit rate 0.4% among 270,000; calls by dose curve; note: actives are rising curves; nearly all actives have a fitted effect of over 50% in size
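In this qHTS, NS1 from influenza A is expressed in budding yeast, where it slows growth. Cells are switched from glucose to 2% galactose medium (pH 6.0, -URA), treated with compound, and growth recovery is read at OD600.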
Starred values were filed as active, the others as inactive; ? = inconclusive; nt = no result given. This is one part of a sample in which hits are shown more often than they occur. Unless noted, calls come from the whole dose curve; as a rule, active = well fitted curve in the direction sought with a large enough effect; inconclusive = small, poorly fitted or top-dose-only effect, or another doubt; inactive = no such curve, though single readings can be large; an effect the other way counts as inactive or inconclusive. Potency is the fitted concentration of half-maximal effect.

SMILES	Cruzain inh noDet	Cruzain inh Det	NS1 inh
O=C(N=Nc1c(O)[nH]c2ccc(Br)cc12)c1cc(-c2cccc3ccccc23)n[nH]1	10µM*	-3%	25%
CN(C)c1cccc2c1c(NC(=O)Nc1ccc(F)cc1F)nn2C	nt	nt	4%
COc1ccc(C(=O)NCC(=O)OCc2ccccc2F)cc1	nt	nt	-5%
O=c1[nH]c(N/N=C/c2ccccc2Br)nnc1-c1ccccc1	13µM*	-11%	2%
COc1ccc2c(c1)c1c(c(=O)n(Cc3ccccc3)c(=O)n1Cc1cc(C)ccc1C)n2C	4%	-1%	nt
COC(=O)c1ccccc1Nc1cc(C)nc2nc(C)nn12	0%	-2%	1%
CC(=O)NC(NC(=S)Nc1ccc(N=Nc2ccccc2C)cc1C)C(Cl)(Cl)Cl (stereo not given)	7.9µM*	-3%	-11%
COc1cccc(C(=O)Nc2ccc3oc(-c4cccc5c(Br)cccc45)nc3c2)c1	?	-1%	nt
CCCN(CCC)S(=O)(=O)c1ccc(C(=O)NNc2nc(-c3ccccc3)c3cc(Br)ccc3n2)cc1	10µM*	-2%	?
Cc1ccc(S(=O)(=O)c2c(Nc3cc(F)ccc3F)sc(C(=O)c3ccc(F)cc3)c2N)cc1	3.2µM*	-5%	nt
CN1/C(=C\C(=O)COC(=O)CNC(=O)c2ccc3ccccc3c2)C(C)(C)c2ccccc21	25µM*	-24%	3%
O=C(c1ccc(Cn2cc(Cl)cn2)o1)N1CCN(Cc2ccc3c(c2)OCO3)CC1	7%	5%	-7%
c1cncc(-c2cc(NCc3cccs3)ncn2)c1	-2%	1%	nt
O=C(NCCc1ccccc1)c1ccc2c(c1)N(Cc1ccc(F)cc1)C(=O)CS2	-13%	1%	nt
O=C(O)c1cccc(S(=O)(=O)N2CCc3ccccc3C2)c1	nt	nt	-8%
Nc1ccc(N2CCCCCC2)cc1	32µM*	-9%	3%
COc1ccc(Cl)cc1S(=O)(=O)n1nnc2ccccc21	-8%	4%	-12%
COc1ccc(/C=N/NC(=O)c2nn(-c3ccc(C)c(C)c3)c(=O)c3ccccc23)cc1	-11%	-6%	25%
COc1ccc(CNC(=O)Cn2nc(C)n3cccc3c2=O)cc1	25µM*	-7%	-14%
NC(=O)COC(=O)c1ccc(Cl)c(S(=O)(=O)N(Cc2ccccc2)c2ccc(Cl)cc2)c1	?	-11%	20%
COc1ccccc1N(CC(=O)Nc1cccc(C(F)(F)F)c1)S(C)(=O)=O	nt	nt	2%
CCc1ccc(N2C(=O)CS(=O)(=O)C23C(=O)N(Cc2ccccc2F)c2ccccc23)cc1 (stereo not given)	3.2µM*	-5%	nt
COc1cccc(NC(=O)CSc2nc3c([nH]c4ccccc43)c(=O)n2-c2cc(C)cc(C)c2)c1	16µM*	1%	nt
N#Cc1ccc(NC(=O)c2cc(-c3cccs3)on2)cc1	nt	nt	2%
COc1cccc(C(=O)NC(=S)Nc2ccc3[nH]c(=O)[nH]c3c2)c1	nt	nt	-14%
SMILES	Cruzain inh noDet	Cruzain inh Det	NS1 inh
Cc1ccc2c(c1)C(c1ccccc1)N(C(=O)c1ccc(S(=O)(=O)N3CCCCC3)cc1)CC(=O)N2 (stereo not given)	-8%	-4%	nt
COc1ccc(-c2noc(CSc3nc4ccccc4c(=O)n3-c3ccc(C)cc3)n2)cc1	16µM*	5%	2%
CC(C)C1=Nc2cccc3cccc(c23)N1	-10%	1%	-29%
CC(C)Cn1c(N)c(C(=O)COC(=O)c2cc(C3CC3)nc3ccccc23)c(=O)n(C)c1=O	?	-6%	-2%
CC(Sc1nnc(NC(=O)c2cc3ccccc3oc2=O)s1)c1ccccc1 (stereo not given)	13µM*	6%	-7%
COC(=O)C1=NN(c2ccccc2)C2(S1)S/C(=C\c1ccccc1)C(=O)N2c1ccccc1 (stereo not given)	10µM*	2%	2%
C[C@@]1(C(NC(=O)c2ccc(-c3ccccc3)cc2)c2ccc(Cl)cc2)C[C@H]1C1CCCCC1 (stereo not given in full)	?	2%	nt
COc1cccc(C(=O)c2sc(Nc3ccc(C)cc3C)c(S(=O)(=O)c3ccccc3)c2N)c1	7.9µM*	-4%	nt
CCc1c(C)sc(NC(=O)CSc2nc3c(c(C(F)(F)F)n2)CCc2ccccc2-3)c1C#N	4µM*	-4%	12%
Nc1c(C(=O)c2ccccc2)sc2c1c(=O)[nH]c(=O)n2-c1ccccc1	11%	-8%	0%
COc1cc(/C=N\NC(=O)c2ccc(C)nc2)ccc1OC(=O)c1ccco1	-6%	-5%	-7%
CSc1nsc(SC)c1NC(=O)Nc1ccccn1	0%	3%	-11%
Cc1ccc(-n2c(SCC(=O)Nc3ccc4c(c3)OCO4)nc3c([nH]c4ccccc43)c2=O)cc1	13µM*	-4%	nt
